Tests used:
[1] = biological target: T1, Inhibitor of nuclear factor kappa-B kinase subunit epsilon (Homo sapiens) (UniProt Q14164); conditions: at 1 µM;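 also: reported values are averaged percent inhibition figures against human IKKε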
T1 sequence (whole entry): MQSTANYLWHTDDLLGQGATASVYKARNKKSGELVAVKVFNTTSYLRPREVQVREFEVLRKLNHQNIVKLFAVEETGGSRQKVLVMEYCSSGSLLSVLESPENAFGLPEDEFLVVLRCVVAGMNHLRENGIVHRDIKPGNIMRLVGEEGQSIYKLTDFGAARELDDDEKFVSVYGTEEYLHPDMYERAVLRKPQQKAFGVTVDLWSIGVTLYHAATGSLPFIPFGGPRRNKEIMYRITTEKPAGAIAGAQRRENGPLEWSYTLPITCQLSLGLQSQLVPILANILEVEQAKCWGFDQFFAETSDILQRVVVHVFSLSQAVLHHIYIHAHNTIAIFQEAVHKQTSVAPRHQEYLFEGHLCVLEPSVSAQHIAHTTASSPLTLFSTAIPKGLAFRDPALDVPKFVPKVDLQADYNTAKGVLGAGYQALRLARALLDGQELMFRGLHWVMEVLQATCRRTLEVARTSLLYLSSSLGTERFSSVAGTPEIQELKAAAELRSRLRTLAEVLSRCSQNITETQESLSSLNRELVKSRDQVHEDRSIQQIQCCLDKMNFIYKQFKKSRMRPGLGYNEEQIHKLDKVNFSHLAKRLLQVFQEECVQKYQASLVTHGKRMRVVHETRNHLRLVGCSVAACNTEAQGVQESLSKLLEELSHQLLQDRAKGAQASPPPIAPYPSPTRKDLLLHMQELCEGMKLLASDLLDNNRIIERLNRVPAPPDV

[2] = biological target: T2, Serine/threonine-protein kinase Nek1 (Homo sapiens) (UniProt Q96PY6); conditions: at 0.1 µM
T2 sequence (whole entry): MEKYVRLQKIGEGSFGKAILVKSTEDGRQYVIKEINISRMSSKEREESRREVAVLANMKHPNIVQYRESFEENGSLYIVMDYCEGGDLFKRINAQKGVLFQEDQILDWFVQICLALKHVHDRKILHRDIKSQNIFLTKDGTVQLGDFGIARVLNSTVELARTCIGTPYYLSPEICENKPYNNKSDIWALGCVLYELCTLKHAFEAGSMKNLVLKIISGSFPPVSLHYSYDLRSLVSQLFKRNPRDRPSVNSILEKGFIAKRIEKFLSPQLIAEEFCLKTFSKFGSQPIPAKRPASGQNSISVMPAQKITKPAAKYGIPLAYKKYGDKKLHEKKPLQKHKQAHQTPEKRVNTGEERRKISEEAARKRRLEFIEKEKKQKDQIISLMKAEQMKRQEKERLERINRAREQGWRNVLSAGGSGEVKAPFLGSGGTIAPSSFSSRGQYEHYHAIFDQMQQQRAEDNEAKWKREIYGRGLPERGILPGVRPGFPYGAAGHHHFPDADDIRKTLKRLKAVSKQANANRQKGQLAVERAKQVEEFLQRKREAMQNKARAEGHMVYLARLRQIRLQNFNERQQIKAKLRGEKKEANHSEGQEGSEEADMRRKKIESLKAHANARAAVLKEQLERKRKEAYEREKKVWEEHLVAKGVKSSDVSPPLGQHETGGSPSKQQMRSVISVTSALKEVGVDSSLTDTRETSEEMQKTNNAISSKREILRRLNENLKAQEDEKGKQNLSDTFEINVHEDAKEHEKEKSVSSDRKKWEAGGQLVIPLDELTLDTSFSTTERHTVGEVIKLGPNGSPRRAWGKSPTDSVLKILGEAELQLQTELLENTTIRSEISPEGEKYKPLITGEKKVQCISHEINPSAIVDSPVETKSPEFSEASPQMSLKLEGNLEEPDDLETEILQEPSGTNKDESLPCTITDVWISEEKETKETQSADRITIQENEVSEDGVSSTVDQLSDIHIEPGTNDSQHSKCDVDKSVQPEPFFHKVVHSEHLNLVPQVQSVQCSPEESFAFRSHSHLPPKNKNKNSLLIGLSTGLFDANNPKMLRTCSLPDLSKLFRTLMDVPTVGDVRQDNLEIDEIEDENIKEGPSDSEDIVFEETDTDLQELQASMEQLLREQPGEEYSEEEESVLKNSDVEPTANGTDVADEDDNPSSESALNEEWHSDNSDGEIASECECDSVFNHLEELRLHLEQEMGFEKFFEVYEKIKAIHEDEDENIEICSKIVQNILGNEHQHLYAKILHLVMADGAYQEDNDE

[3] = biological target: T2, Serine/threonine-protein kinase Nek1 (Homo sapiens); conditions: at 1 µM
[4] = biological target: T3, Serine/threonine-protein kinase Nek2 (Homo sapiens) (UniProt P51955); conditions: at 0.1 µM
T3 sequence (whole entry): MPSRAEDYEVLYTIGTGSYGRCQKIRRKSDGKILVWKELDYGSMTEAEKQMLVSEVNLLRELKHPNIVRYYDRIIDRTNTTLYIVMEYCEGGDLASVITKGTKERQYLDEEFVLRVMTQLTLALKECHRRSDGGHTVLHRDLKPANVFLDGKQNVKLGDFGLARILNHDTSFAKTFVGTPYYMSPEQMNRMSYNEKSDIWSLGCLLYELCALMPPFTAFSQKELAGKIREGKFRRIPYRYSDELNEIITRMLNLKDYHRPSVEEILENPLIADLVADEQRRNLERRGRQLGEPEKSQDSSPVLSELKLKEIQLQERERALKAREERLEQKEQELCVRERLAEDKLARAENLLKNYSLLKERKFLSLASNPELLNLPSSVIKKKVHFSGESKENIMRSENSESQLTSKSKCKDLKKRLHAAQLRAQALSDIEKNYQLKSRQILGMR

[5] = biological target: T3, Serine/threonine-protein kinase Nek2 (Homo sapiens); conditions: at 1 µM
[6] = biological target: Serine/threonine-protein kinase Nek6 (Homo sapiens) (UniProt Q9HC98); conditions: at 0.1 µM
Serine/threonine-protein kinase Nek6 (Homo sapiens), sequence (Q9HC98 whole entry): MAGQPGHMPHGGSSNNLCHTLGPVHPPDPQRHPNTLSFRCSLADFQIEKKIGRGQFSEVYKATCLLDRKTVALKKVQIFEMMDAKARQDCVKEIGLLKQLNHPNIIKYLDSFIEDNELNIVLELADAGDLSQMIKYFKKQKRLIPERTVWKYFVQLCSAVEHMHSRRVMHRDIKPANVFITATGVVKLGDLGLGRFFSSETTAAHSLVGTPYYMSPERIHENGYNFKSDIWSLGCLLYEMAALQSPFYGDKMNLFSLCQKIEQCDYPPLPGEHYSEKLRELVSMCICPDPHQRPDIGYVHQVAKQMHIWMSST

[7] = biological target: Serine/threonine-protein kinase Nek6 (Homo sapiens) (UniProt Q9HC98); conditions: at 1 µM
[8] = biological target: Serine/threonine-protein kinase Nek7 (Homo sapiens) (UniProt Q8TDX7); conditions: at 0.1 µM
Serine/threonine-protein kinase Nek7 (Homo sapiens), sequence (Q8TDX7 whole entry, looked up): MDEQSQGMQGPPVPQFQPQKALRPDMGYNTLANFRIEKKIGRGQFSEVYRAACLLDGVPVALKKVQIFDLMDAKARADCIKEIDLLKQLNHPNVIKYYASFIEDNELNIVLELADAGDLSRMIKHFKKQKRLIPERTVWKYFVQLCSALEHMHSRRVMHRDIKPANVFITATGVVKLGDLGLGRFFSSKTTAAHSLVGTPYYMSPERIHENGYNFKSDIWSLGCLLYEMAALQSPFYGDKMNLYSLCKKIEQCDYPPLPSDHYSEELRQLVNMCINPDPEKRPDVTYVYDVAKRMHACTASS

[9] = biological target: Serine/threonine-protein kinase Nek7 (Homo sapiens) (UniProt Q8TDX7); conditions: at 1 µM
[10] = biological target: T4, Serine/threonine-protein kinase Nek9 (Homo sapiens) (UniProt Q8TD19); conditions: at 0.1 µM
T4 sequence (whole entry): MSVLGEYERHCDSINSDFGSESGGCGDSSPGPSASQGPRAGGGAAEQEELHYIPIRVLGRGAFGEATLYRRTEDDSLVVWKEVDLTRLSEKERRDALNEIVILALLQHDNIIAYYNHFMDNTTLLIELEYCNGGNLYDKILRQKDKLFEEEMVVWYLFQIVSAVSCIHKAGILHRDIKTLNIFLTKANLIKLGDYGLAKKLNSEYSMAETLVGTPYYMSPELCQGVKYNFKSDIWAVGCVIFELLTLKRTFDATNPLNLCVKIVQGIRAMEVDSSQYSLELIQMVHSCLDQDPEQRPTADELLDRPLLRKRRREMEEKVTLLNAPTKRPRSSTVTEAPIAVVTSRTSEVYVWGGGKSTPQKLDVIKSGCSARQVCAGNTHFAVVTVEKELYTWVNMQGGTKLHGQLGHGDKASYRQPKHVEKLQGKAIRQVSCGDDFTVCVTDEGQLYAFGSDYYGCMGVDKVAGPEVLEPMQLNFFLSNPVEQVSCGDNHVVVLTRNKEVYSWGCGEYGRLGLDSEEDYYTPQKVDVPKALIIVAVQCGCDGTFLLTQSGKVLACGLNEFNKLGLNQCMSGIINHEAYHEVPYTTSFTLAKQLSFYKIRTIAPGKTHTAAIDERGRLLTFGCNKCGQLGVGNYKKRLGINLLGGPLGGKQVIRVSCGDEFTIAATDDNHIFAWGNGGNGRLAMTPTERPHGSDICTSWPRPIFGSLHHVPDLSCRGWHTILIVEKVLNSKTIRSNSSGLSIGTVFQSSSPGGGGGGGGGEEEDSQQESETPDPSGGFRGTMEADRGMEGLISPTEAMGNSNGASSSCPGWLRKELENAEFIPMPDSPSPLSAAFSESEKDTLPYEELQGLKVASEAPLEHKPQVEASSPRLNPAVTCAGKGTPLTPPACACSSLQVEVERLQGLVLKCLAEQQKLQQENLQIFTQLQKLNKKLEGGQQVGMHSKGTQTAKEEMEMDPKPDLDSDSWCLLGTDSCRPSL

[11] = biological target: T4, Serine/threonine-protein kinase Nek9 (Homo sapiens); conditions: at 1 µM
[12] = biological target: Serine/threonine-protein kinase PLK1 (Homo sapiens) (UniProt P53350); conditions: at 0.1 µM
Serine/threonine-protein kinase PLK1 (Homo sapiens), sequence (P53350 whole entry): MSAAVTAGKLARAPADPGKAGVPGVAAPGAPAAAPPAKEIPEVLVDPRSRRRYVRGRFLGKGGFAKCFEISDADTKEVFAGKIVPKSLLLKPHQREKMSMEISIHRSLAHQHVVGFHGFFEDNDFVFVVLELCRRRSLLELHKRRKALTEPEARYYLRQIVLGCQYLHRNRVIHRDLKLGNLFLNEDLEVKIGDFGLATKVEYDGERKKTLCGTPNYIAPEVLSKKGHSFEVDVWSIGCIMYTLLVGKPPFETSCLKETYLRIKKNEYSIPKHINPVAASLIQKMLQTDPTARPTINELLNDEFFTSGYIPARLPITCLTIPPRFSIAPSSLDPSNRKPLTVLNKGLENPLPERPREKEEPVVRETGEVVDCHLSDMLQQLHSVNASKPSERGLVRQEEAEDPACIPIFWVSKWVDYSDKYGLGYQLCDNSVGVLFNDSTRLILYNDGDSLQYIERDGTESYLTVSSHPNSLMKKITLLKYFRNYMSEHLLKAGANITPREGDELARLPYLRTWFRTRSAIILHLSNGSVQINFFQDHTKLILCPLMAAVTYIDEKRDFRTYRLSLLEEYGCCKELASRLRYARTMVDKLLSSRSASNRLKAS

[13] = biological target: Serine/threonine-protein kinase PLK1 (Homo sapiens) (UniProt P53350); conditions: at 1 µM
[14] = biological target: T5, Dual specificity protein kinase TTK (Homo sapiens) (UniProt P33981); conditions: at 0.1 µM
T5 sequence (whole entry): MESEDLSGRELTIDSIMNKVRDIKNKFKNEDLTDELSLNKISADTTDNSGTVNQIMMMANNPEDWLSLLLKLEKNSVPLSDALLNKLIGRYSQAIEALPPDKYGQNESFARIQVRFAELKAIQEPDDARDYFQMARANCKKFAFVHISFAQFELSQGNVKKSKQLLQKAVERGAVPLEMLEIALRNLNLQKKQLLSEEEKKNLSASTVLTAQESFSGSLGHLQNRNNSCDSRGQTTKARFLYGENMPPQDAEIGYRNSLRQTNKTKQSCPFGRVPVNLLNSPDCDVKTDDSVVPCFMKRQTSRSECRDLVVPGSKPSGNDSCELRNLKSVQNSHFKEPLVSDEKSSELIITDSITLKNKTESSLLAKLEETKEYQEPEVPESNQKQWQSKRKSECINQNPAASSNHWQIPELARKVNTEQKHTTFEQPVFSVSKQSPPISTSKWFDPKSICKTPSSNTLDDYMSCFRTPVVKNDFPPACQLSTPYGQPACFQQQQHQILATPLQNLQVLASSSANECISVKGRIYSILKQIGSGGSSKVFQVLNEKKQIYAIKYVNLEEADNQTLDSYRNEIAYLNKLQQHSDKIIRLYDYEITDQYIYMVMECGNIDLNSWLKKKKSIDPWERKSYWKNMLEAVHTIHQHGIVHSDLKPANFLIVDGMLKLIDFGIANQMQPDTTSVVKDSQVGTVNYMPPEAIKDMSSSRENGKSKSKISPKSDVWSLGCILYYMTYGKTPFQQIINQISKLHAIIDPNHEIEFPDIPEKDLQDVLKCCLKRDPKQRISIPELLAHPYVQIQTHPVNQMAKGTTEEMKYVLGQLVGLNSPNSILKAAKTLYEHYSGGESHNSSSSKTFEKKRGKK

[15] = system: T6, Receptor-type tyrosine-protein kinase FLT3 (Homo sapiens), P36888 [D835Y]; conditions: at 1 µM
T6 sequence (whole entry): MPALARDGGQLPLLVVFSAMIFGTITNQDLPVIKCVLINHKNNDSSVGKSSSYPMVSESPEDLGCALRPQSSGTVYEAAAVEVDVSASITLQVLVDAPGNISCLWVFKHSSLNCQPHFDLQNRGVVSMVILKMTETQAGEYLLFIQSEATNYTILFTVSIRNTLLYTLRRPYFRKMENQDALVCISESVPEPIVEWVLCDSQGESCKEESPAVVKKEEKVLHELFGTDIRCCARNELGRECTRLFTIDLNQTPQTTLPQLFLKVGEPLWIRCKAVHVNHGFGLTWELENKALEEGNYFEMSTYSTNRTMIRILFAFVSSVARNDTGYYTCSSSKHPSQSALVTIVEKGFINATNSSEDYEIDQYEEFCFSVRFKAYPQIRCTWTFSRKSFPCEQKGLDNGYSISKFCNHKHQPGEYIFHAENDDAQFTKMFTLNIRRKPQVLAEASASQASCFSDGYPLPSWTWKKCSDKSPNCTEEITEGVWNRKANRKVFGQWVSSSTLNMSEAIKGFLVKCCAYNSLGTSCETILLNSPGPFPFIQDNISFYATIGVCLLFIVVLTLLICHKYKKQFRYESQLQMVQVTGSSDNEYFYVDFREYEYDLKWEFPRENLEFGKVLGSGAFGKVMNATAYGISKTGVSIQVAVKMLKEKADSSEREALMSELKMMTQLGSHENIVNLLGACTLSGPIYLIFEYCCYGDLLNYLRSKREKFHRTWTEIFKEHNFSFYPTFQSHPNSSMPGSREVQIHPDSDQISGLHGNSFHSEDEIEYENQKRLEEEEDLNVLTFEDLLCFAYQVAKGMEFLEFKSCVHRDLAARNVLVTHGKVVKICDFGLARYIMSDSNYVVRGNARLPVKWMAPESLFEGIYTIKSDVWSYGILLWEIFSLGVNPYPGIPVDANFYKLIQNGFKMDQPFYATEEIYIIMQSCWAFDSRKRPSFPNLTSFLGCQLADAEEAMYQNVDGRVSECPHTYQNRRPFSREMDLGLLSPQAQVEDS

[16] = biological target: Vascular endothelial growth factor receptor 3 (Homo sapiens) (UniProt P35916); conditions: at 0.1 µM
Vascular endothelial growth factor receptor 3 (Homo sapiens), sequence (P35916 whole entry): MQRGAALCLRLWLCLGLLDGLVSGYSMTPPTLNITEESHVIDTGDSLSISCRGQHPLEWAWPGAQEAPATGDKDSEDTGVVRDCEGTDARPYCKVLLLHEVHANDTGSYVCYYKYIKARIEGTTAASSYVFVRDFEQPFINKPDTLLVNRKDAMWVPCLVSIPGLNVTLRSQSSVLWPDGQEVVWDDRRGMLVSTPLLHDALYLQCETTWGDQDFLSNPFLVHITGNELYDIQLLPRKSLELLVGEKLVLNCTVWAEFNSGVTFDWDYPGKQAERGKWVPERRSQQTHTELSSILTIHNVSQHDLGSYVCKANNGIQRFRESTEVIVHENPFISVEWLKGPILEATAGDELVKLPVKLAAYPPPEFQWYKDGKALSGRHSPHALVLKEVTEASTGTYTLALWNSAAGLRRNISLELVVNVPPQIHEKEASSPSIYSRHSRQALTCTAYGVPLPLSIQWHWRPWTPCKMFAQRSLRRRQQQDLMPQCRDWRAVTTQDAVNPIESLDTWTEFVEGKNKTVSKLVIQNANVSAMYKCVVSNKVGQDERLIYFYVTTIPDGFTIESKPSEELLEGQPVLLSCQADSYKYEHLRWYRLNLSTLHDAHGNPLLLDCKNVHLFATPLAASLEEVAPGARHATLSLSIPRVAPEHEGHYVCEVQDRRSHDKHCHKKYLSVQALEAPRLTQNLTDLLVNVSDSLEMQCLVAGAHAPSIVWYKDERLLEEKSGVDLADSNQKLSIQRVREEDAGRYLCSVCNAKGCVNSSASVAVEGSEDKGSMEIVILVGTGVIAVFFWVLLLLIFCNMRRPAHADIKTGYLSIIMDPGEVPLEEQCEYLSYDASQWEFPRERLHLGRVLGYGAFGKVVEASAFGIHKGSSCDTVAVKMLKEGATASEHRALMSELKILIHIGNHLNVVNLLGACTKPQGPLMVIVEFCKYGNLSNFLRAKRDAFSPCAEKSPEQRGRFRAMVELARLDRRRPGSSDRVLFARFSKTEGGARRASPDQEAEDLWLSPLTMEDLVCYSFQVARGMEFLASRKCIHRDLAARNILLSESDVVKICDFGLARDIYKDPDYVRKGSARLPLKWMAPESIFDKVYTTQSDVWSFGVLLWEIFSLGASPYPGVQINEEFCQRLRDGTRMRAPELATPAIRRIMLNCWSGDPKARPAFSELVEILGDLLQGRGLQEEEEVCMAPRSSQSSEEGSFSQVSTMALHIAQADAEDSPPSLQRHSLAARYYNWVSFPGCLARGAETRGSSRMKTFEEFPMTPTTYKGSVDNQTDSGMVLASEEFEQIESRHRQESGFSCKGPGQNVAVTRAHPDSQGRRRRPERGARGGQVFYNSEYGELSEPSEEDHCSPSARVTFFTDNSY

[17] = biological target: Vascular endothelial growth factor receptor 3 (Homo sapiens) (UniProt P35916); conditions: at 1 µM
[18] = biological target: Macrophage colony-stimulating factor 1 receptor (Homo sapiens) (UniProt P07333); conditions: at 0.1 µM
Macrophage colony-stimulating factor 1 receptor (Homo sapiens), sequence (P07333 whole entry): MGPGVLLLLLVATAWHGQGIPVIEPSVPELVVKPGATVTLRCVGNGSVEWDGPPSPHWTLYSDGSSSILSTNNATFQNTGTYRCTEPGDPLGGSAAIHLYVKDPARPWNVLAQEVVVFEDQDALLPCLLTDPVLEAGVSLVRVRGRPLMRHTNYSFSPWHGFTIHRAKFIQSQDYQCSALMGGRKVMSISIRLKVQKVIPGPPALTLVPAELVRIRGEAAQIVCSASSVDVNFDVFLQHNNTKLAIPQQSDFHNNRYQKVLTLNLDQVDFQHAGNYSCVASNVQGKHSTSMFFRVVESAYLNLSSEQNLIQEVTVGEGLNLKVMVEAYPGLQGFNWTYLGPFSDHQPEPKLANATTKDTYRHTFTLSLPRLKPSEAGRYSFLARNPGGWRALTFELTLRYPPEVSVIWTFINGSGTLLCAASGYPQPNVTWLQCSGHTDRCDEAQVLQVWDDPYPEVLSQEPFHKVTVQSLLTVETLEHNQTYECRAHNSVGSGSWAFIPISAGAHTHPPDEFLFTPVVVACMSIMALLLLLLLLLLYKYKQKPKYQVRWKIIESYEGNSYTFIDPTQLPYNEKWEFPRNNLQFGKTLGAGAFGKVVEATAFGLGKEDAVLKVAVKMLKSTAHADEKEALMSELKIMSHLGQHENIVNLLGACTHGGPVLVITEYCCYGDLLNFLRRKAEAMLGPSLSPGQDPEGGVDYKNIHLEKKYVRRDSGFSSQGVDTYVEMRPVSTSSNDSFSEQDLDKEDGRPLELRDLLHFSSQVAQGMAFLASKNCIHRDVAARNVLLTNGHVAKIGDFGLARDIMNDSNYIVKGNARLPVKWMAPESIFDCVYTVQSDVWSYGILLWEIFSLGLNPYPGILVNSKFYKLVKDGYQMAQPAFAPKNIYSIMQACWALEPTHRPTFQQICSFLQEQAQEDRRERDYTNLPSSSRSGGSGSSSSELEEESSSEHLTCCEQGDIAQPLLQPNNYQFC

[19] = biological target: Macrophage colony-stimulating factor 1 receptor (Homo sapiens) (UniProt P07333); conditions: at 1 µM
[20] = biological target: Tyrosine-protein kinase Fyn (Homo sapiens) (UniProt P06241); conditions: at 0.1 µM
Tyrosine-protein kinase Fyn (Homo sapiens), sequence (P06241 2-537 limits assumed): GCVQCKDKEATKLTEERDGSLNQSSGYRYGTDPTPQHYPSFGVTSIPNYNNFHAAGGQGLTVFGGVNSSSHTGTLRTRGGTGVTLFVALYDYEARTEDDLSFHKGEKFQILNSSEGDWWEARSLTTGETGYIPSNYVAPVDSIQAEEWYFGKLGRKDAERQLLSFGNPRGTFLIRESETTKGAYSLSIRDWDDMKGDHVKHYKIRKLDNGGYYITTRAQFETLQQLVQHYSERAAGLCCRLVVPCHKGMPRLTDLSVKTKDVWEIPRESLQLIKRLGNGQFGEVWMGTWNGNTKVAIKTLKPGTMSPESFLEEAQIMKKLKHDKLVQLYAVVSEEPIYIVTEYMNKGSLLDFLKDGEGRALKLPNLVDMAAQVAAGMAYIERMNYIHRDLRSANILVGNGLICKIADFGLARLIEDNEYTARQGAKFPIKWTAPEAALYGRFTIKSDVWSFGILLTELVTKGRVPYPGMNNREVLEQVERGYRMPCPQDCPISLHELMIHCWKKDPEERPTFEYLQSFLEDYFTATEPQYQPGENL

Compound	inhibition [1] [%]	inhibition [2] [%]	inhibition [3] [%]	inhibition [4] [%]	inhibition [5] [%]	inhibition [6] [%]	inhibition [7] [%]	inhibition [8] [%]	inhibition [9] [%]	inhibition [10] [%]	inhibition [11] [%]	inhibition [12] [%]	inhibition [13] [%]	inhibition [14] [%]	inhibition [15] [%]	inhibition [16] [%]	inhibition [17] [%]	inhibition [18] [%]	inhibition [19] [%]	inhibition [20] [%]
O=C(O[C@H]1CN[C@H](C#Cc2cc3ncnc(Nc4ccc5c(ccn5Cc5cc(F)ccc5F)c4)c3s2)C1)N1CCOCC1	3.8	2.94	1.91	2.01	7.68	4.81	1.23	4.67	3.63	4.24	12.3	4.51	10.8	11	-1.27	4.34	4.77	2.09	15.5	4.48
COc1cc(N2CCN(C(C)C)CC2)ccc1Nc1nc(Nc2cccc3ncccc23)c2cc[nH]c2n1	0.88	-0.11	0.84	-0.73	-0.48	-0.86	-2.27	1.54	-0.41	4.56	-1.45	-0.26	0.8	52.1	1.87	0.19	0.22	1.9	3.33	2.06

Source: ChEMBL document CHEMBL1961873, “Compounds: GSK PKIS; Assays: Nanosyn kinase panel” (2012)
